{"source": "PubChem BioAssay AID1851", "about": "(National Center for Advancing Translational Sciences (NCATS), 2009)", "note": "Hit rate of the full screen: of about 16,000 compounds, about 5,700 (36%) were called active. About 24% were inconclusive and are not listed. Some of the results follow. Values without a mark were called inactive. Calls come from the whole dose curve; as a rule, active = well fitted curve in the direction sought with a large enough effect; inconclusive = small, poorly fitted or top-dose-only effect, or effect the other way; inactive = no such curve, though single readings can be large or run the other way. Square brackets hold non-standard residues; d marks the D form. Peptide text beside a SMILES is read from it. Ac5c = NC1(C(=O)O)CCCC1", "data": [{"molecular_target": "Cytochrome P450 1A2 (Homo sapiens) (UniProt P05177)", "sequence (P05177 whole entry, looked up)": "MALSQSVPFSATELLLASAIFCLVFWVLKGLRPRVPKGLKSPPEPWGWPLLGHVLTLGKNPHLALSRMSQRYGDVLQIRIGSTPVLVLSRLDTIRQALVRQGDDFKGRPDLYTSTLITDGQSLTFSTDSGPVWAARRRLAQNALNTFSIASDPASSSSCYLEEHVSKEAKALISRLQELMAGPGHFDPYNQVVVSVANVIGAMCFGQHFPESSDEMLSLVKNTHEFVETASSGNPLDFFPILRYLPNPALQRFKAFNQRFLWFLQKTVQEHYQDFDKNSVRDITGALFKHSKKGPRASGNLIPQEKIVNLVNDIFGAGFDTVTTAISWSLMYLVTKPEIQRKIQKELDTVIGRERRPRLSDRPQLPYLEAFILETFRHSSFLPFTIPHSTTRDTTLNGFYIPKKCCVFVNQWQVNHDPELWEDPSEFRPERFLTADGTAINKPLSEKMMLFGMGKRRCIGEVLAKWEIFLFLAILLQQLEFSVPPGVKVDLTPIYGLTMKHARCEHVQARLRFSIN", "experiment": "Cytochrome panel assay with activity outcomes; for activity, negative = inhibition: % is set by controls: 0 for no effect and ±100 for the full control effect", "conditions": "recombinant CYP, pro-luciferin dealkylation, luminescence, p450-cyp1a2; series mostly up to 57.1 µM", "values": [{"smiles": "NCC(=O)Nc1ccc(Cl)cc1C(=O)c1ccc[nH]1", "AC50": "3.16 µM (active)"}, {"smiles": "COC(=O)c1c(-c2cc(OC)c(OC)c(OC)c2)c2ccc(OCc3ccccn3)cc2c(=O)n1-c1ccc(N)cc1", "AC50": "inactive"}, {"smiles": "COC(=O)N1CCC2(CCCN(Cc3nccs3)C2)CC1", "AC50": "inactive"}, {"smiles": "Cc1cccn2c(/C=N/OCc3cccc(F)c3)c(-c3ccc(Cl)cc3)nc12", "AC50": "2 µM (active)"}, {"smiles": "CO[C@H]1COC(=O)C/C=C\\[C@@H](C)COC(=O)[C@@H](OCc2ccccc2)/C=C\\[C@@H]1C", "activity, negative = inhibition": "-1.45% [at 11.4 µM]"}, {"smiles": "CCc1ccc2c(c1)c(N=NC1=NC(=O)CS1)c(O)n2CC", "AC50": "1.41 µM (active)"}, {"smiles": "COc1ccc2cc(C(=O)CCC(=O)O)ccc2c1", "AC50": "0.794 µM (active)"}, {"smiles": "CO/N=C(\\C(=O)N[C@@H]1C(=O)N2C(C(=O)O)=C(COC(C)=O)CS[C@@H]12)c1csc(N)n1", "AC50": "inactive"}, {"smiles": "C=CC[C@@H]1C=C[C@H](Oc2ccc(C)cc2)[C@H](COC(=O)NCc2cccc3ccccc23)O1", "activity, negative = inhibition": "-8.02% [at 11.4 µM]"}, {"smiles": "CN1CCc2[nH]nc(-c3n[nH]c4c3CN(C)CC4)c2C1", "activity, negative = inhibition": "-15.6% [at 11.4 µM]"}, {"smiles": "C[C@@](N)(C(=O)O)c1ccc(S(=O)(=O)O)cc1", "AC50": "inactive"}, {"smiles": "CSc1ccc2c(c1)N(CC[C@H]1CCCCN1C)c1ccccc1S2", "AC50": "7.94 µM (active)"}, {"smiles": "CC1(C)C(=O)C(c2ccccc2)=C2CN3C(=O)N(CCc4ccccc4)C(=O)C3(Cc3ccc(C(F)(F)F)cc3)C=C21", "note": "(centres undefined)", "AC50": "inactive"}, {"smiles": "COc1ccccc1CNc1ncncc1-c1cccc(C#N)c1", "AC50": "10 µM (active)"}, {"smiles": "O=S(Cc1cc(Oc2ccccc2)nc(-c2ccccc2)n1)c1ccccc1", "note": "(centres undefined)", "AC50": "2.82 µM (active)"}, {"smiles": "O=C(O)CCC(=O)N1CCOc2ccc(Cl)cc21", "AC50": "inactive"}, {"smiles": "COc1ccccc1CN1CCC2(CC1)CCN(C(=O)c1ccco1)CC2", "AC50": "inactive"}, {"smiles": "CC(C)=NOC[C@@H](O)[C@@H]1O[C@@H]2OC(C)(C)O[C@@H]2[C@H]1O", "activity, negative = inhibition": "-4.07% [at 11.4 µM]"}, {"smiles": "C[C@@]1(C(NC(=O)c2cccs2)c2ccc(-c3ccccc3)cc2)C[C@H]1C1CCCCC1", "note": "(some centres undefined)", "AC50": "inactive"}, {"smiles": "O=C1C2C3c4ccccc4C(c4ccccc43)C2C(=O)N1c1nc(-c2ccccc2)cs1", "note": "(centres undefined)", "AC50": "inactive"}, {"smiles": "COc1cc(C)ccc1OCCCOc1ccccc1Br", "AC50": "1.58 µM (active)"}, {"smiles": "Cn1c(=O)c2cn(-c3ccccc3)cc2n(C)c1=O", "AC50": "1.78 µM (active)"}, {"smiles": "COc1ccc(NC(=O)N2CC[C@@]3(CCCN(C(=O)c4cccn4C)C3)C2)cc1", "AC50": "inactive"}, {"smiles": "CC[C@H](C)N(C)C(=O)c1cc2ccccc2c(-c2ccccc2Cl)n1", "AC50": "inactive"}, {"smiles": "Cc1noc(C)c1-c1nccc(Nc2ccc(F)cc2)n1", "AC50": "0.398 µM (active)"}, {"smiles": "COc1ccc(C(C(=O)NC2CCCC2)N(C(=O)c2snc(-c3ccc(F)cc3)c2N)c2ccccc2)cc1", "note": "(centres undefined)", "AC50": "inactive"}, {"smiles": "NCC(=O)NC1(C(=O)O)CCCC1", "note": "(H-Gly-[Ac5c]-OH)", "activity, negative = inhibition": "-5.18% [at 11.4 µM]"}, {"smiles": "COc1ccc2c(c1)c(=O)oc1c(C)c(OCC(=O)N3CCc4ccccc4C3)ccc12", "AC50": "2 µM (active)"}, {"smiles": "O=C(c1sc2ccccc2c1Cl)N(Cc1ccccc1)C1CCS(=O)(=O)C1", "note": "(centres undefined)", "AC50": "inactive"}, {"smiles": "COc1ccc(CCNC(=O)CC(NS(=O)(=O)c2ccc(NC(C)=O)cc2)C(C)C)cc1OC", "note": "(centres undefined)", "AC50": "inactive"}, {"smiles": "Cc1nn2c(NCC(C)C)c3c(nc2c1-c1ccccc1)CCC3", "AC50": "2.82 µM (active)"}, {"smiles": "O=C(CC(c1ccccc1)c1ccccc1)Nc1ccc2c(c1)OCCO2", "AC50": "10 µM (active)"}, {"smiles": "O=C(O)CC[C@@]1(c2ccccc2)NC(=O)NC1=O", "activity, negative = inhibition": "-11.4% [at 11.4 µM]"}, {"smiles": "CO[C@@H]1COC(=O)C/C=C\\[C@@H](C)COC(=O)[C@H](Cc2ccccc2)NC(=O)C/C=C\\[C@H]1C", "activity, negative = inhibition": "5.59% [at 11.4 µM]"}, {"smiles": "O=S(=O)(c1ccccc1)N1CCC2(CCN(C(c3ccccc3)c3ccccc3)CC2)CC1", "AC50": "inactive"}, {"smiles": "O=C1CN2CCN(CC2)CC(=O)Nc2ccc(cc2)S(=O)(=O)c2ccc(cc2)NC(=O)CN2CCN(CC2)CC(=O)Nc2ccc(cc2)S(=O)(=O)c2ccc(cc2)N1", "activity, negative = inhibition": "-13.1% [at 11.4 µM]"}, {"smiles": "CCCCSc1ccc2nc(-c3ccc(C#N)cc3)cn2c1", "AC50": "2.82 µM (active)"}, {"smiles": "O=[N+]([O-])c1ccc([C@@H](Nc2ccccc2)c2ccc3cccnc3c2O)cc1", "activity, negative = inhibition": "-21.3% [at 2.29 µM]"}, {"smiles": "COc1cccc(C(=O)Nc2ccc(-c3nnc(-c4ccco4)o3)cc2)c1", "AC50": "inactive"}, {"smiles": "Cc1cccc(Nc2ccccc2C(=O)OCC(=O)NCc2ccco2)c1C", "AC50": "12.6 µM (active)"}, {"smiles": "c1ccc(CNc2ncnc3ccc(-c4cccnc4)cc23)cc1", "AC50": "0.126 µM (active)"}, {"smiles": "Cc1ccccc1-c1nc(NC2CC2)c2ccccc2n1", "AC50": "0.501 µM (active)"}, {"smiles": "NCCSSCCN", "AC50": "inactive"}, {"smiles": "CCOC(=S)NC(=O)c1sc2ccccc2c1Cl", "AC50": "1.58 µM (active)"}, {"smiles": "Nc1ccc(S(=O)(=O)Nc2cnc3ccccc3n2)cc1", "AC50": "inactive"}, {"smiles": "COc1ccc(Cl)cc1C(=O)NCCc1ccc(S(=O)(=O)NC(=O)NC2CCCCC2)cc1", "AC50": "inactive"}, {"smiles": "Cc1cc(C(=O)Nc2c(C)n(C)n(-c3ccccc3)c2=O)c2ccccc2n1", "AC50": "inactive"}, {"smiles": "COC(=O)[C@@]1(Cc2ccc(OC)cc2)[C@@H]2C(=CC(=O)[C@H]2CC(=O)C(=O)N2CCCC2)CN1C(=O)c1ccccc1", "AC50": "inactive"}, {"smiles": "CC(C)CN1CCC2(CC1)CCN(C(=O)c1cc(C(F)(F)F)cc(C(F)(F)F)c1)CC2", "AC50": "inactive"}, {"smiles": "C[N+]1(C)CCC[C@@H](OC(=O)C(O)(c2ccccc2)c2ccccc2)C1", "activity, negative = inhibition": "-8.79% [at 25.6 µM]"}, {"smiles": "CC/C=C\\CC[C@H](OC(=O)c1ccc(Br)cc1)C1=CCCCC1=O", "activity, negative = inhibition": "1.86% [at 11.4 µM]"}, {"smiles": "Cc1sc2c(c1C)c(=O)n(-c1ccccc1)c1nnc(C)n21", "AC50": "inactive"}, {"smiles": "C=CCNc1sc(C(=O)c2ccccc2)c(N)c1C#N", "AC50": "3.16 µM (active)"}, {"smiles": "O=C1OCCC1Sc1nnnn1-c1ccccc1", "note": "(centres undefined)", "AC50": "inactive"}, {"smiles": "CCOc1ccccc1CNCCN1CCOCC1", "AC50": "inactive"}, {"smiles": "CC(=O)O[C@@H](C)C[N+](C)(C)C", "AC50": "inactive"}, {"smiles": "O=C(OCCNC(=O)c1ccc2ccccc2n1)c1ccc(F)cc1", "AC50": "1.12 µM (active)"}, {"smiles": "CCOC(=O)C1=C(c2ccccc2)OC(N)=C(C#N)C1c1ccc(Cl)s1", "note": "(centres undefined)", "AC50": "0.398 µM (active)"}, {"smiles": "[Cu].[O-]/N=C1/C(=[OH+])Nc2ccccc21.[O-]Nc1c(O)[nH]c2ccccc12", "activity, negative = inhibition": "-20.1% [at 2.29 µM]"}, {"smiles": "Nc1nnc(SCCOc2cccc(Br)c2)s1", "AC50": "5.01 µM (active)"}, {"smiles": "CCN1CCN(c2nn3c(=O)c4ccccc4nc3c3ccccc23)CC1", "AC50": "6.31 µM (active)"}, {"smiles": "NC(=S)Nc1cccc2cccnc12", "AC50": "12.6 µM (active)"}, {"smiles": "COc1ccc(OC)c(NC(=O)c2cc3n(n2)C(C(F)(F)F)CC(c2ccc4c(c2)OCO4)N3)c1", "note": "(centres undefined)", "AC50": "0.316 µM (active)"}, {"smiles": "COc1ccc(/C=N/n2c(-c3cccs3)n[nH]c2=S)cc1", "AC50": "0.631 µM (active)"}]}]}
